# Screening results as filed in PubChem BioAssay.
# Tau fibril FP – qHTS for Inhibitors of Tau Fibril Formation, Fluorescence Polarization; Microtubule-associated protein tau (Homo sapiens), P10636; K18 P301L tau heparin fibrillization, Alexa594 FP, 6 h; Potency, µM (titrated, usually from 57.7 µM), without a hit: at the highest dose activity, negative = inhibition, actives largely listed as inhibitors; 280,000 tested, 0.39% active; AID 1468, 2008; also: nearly all actives have a fitted effect of over 55% in size
# Target sequence (P10636 561-689 P618L limits assumed): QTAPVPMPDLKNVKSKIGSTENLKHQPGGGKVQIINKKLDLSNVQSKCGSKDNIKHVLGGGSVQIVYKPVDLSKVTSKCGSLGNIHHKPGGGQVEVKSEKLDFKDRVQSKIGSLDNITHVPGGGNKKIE
#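 Quantitative HTS format: compounds meet 15 uM recombinant K18 P301L tau and Alexa 594-tau tracer in 100 mM sodium acetate pH 7; 20 uM heparin triggers fibrillization at 37 C over 6 hr; FP gives the signal.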
# ALDH1A1 block – qHTS Assay for Inhibitors of Aldehyde Dehydrogenase 1 (ALDH1A1) | AID 1030, 2008 | Aldehyde dehydrogenase 1A1 (Homo sapiens), P00352 | 220,000 tested, 7.3% active | Potency, µM (doses to about 75.3 µM), without a hit: at the highest dose activity, negative = inhibition, actives largely listed as inhibitors | Purified ALDH1A1, NADH fluorescence, propionaldehyde substrate; active = well fitted inhibition curve with a large enough effect, not every such curve was filed as active; inconclusive = small, poorly fitted or top-dose-only effect, or another doubt; inactive = no such curve, though single readings can be large or run the other way;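 also: plate controls were no enzyme wells and a reference inhibitor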
# Target sequence (P00352 whole entry, looked up): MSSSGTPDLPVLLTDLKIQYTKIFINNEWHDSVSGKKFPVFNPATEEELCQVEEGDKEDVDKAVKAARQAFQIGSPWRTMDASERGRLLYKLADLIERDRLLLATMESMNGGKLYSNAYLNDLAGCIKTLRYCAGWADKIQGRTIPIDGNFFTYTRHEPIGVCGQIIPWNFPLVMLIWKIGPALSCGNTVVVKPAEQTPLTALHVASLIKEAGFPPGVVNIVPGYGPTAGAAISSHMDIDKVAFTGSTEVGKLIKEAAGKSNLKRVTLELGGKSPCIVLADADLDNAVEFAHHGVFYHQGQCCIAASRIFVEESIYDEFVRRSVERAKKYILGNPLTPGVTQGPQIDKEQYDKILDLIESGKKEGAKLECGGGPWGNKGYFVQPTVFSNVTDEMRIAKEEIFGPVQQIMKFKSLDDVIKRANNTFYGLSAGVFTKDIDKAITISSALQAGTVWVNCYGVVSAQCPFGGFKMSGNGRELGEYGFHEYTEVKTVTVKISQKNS
# Tau ThT inhib – qHTS for Inhibitors of Tau Fibril Formation, Thioflavin T Binding; Potency, µM (series often up to 57.4 µM), for the others: top-dose activity, negative = inhibition, hits mostly inhibitors; 270,000 tested, 2.1% active; recombinant tau K18 P301L, heparin-induced fibrillization, ThT fluorescence; AID 1460, 2008; Microtubule-associated protein tau (Homo sapiens), P10636; also: nearly all actives have a fitted effect of over 55% in size
#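 Heparin-induced fibrillization of the P301L-mutant K18 repeat-domain fragment of human tau was followed by ThT binding in quantitative high-throughput format.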
# Tau fluor counter – Counterscreen qHTS for Inhibitors of Tau Fibril Formation, Fluorescence Polarization; Potency, µM (top dose mostly 57.7 µM), inactives show at the top dose activity change, negative = decrease; 280,000 tested, 0.93% active; tau K18 P301L Alexa594 fluorescence, heparin fibrillization; also: nearly all actives have a fitted effect of over 55% in size
#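 Human tau K18 P301L (15 uM unlabeled, 0.24 uM Alexa 594-labeled) in 100 mM sodium acetate pH 7 with 20 uM heparin, 6 hr at 37 C. ThT 30 uM added, 1 hr ambient; Alexa 594 FP and total fluorescence read at 555/632 nm.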
# HPGD inh – qHTS Assay for Inhibitors of HPGD (15-Hydroxyprostaglandin Dehydrogenase); purified HPGD, NADH fluorescence kinetic, PGE2 substrate; Potency, µM, for inactives: at the highest dose activity change, negative = inhibition, usual class: inhibitors; AID 894, 2007; 15-hydroxyprostaglandin dehydrogenase [NAD(+)] (Homo sapiens), P15428; 150,000 tested, 4.3% active; active = well fitted inhibition curve with a large enough effect, not every such curve was filed as active; inconclusive = small, poorly fitted or top-dose-only effect, or another doubt; inactive = no such curve, though single readings can be large or run the other way
#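 20 nM HPGD preincubated 15 min at room temperature with compound in 50 mM Tris-HCl pH 8, 0.01% Tween 20. Started with 1 mM NAD+ and 30 uM prostaglandin E2; NADH fluorescence (360/450 nm) read 5 times over 30-s intervals, last minus first.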
# NPSR antag – qHTS Assay for Antagonists of the Neuropeptide S Receptor: cAMP Signal Transduction; Q6W5P4; CHO-NPSR cells, cAMP TR-FRET, antagonist mode; Potency, µM (top dose mostly 38.3 µM), for the others: at the highest dose activity change, negative = inhibition, usual class: inhibitors; 220,000 tested, 1% active; AID 1461, 2008; also: nearly all actives have a fitted effect of over 50% in size
# Numbers without * were called inactive; ? = inconclusive; . = not tested or not shown; [ ] = remark or other dose. An excerpt weighted towards active compounds, which were near 9.5% of everything screened. Unless noted, calls follow the shape of the dose curve; as a rule, active = well fitted curve in the direction sought with a large enough effect; inconclusive = small, poorly fitted or top-dose-only effect, or another doubt; inactive = no such curve, though single readings can be large; an effect the other way counts as inactive or inconclusive. Unless noted, % is scaled to controls: 0 for no effect and ±100 for the full control effect; potency is read from the fitted curve at half-maximal effect.
SMILES,Tau fibril FP,ALDH1A1 block,Tau ThT inhib,Tau fluor counter,HPGD inh,NPSR antag
Cc1ccc(N/C=C/C(=O)c2sc(-c3ccccc3)nc2C)cc1,0%,11µM*,2µM*,-28%,-2%,-6%[46.1 µM]
CN(C)CCNC(=O)C(=O)NCC(c1cccnc1)N1CCN(c2ccccc2)CC1 (stereo not given),3%,.,-6%,-8%,.,.
Cc1cc(C)n(-c2nnc(NCc3ccc(Cl)cc3)nn2)n1,7%,2%,?,-16%,.,1%
COc1ccc(C(=O)c2sc(Nc3cccc(OC)c3)c(C(=O)Nc3cccc(C)c3C)c2N)cc1,-8%,-2%,18µM*,?,-27%,-13%[46.1 µM]
COCCCNC(=O)CN(c1cccc(Cl)c1)S(C)(=O)=O,5%,2µM*,1%,6%,-9%,14%[46.1 µM]
COc1ccc(Nc2nc(N)c([N+](=O)[O-])c(N3CCOCC3)n2)cc1,10%,.,?,?,.,9%[7.67 µM]
Nc1ccc(N2CCN(c3ccc(Cl)c(Cl)c3)CC2)cc1,-5%,-15%,16µM*,?,-3%,-5%
CCOC(=O)c1c(C)oc2ccc(O)c(CN3CCCCC3)c12,5%,-4%,1%,11%,-13%,-2%[46.1 µM]
O=C1CCCC2=C1C(c1ccc(Cl)cc1)C1C(=O)c3ccccc3C1=N2 (stereo not given),14%,0%,16µM*,22µM*[quencher],-2%,?
COc1ccc(CNc2cc(NCCCO)c([N+](=O)[O-])c3nonc23)cc1,5%,10µM*,3%,-4%,.,3%
Cc1cc(N2CCN(C)CC2)nc2ccc(NC(=S)N3CCCCC3)cc12,5%,?,?,?,.,-9%
COc1cc(Nc2nc(SCc3cccc(Cl)c3)nc3ccccc23)cc(OC)c1,7.9µM*,.,?,?,.,.
Cc1ccc(-c2nc(N)sc2-c2ccccc2)cc1C,3%,?,?,10µM*[quencher],-26%,-43%
O=S(=O)(O)n1ccnc1 (tested in a mixture with another compound),.,7%[13.5 µM],.,.,-9%,.
CCOc1cc(CNC(=O)c2ccccc2NC(=O)c2nsc3ccccc23)ccc1OC,?,.,-6%,-29%,.,.
CCOc1ccc(C(C)=O)cc1N1C(=O)C2C3C=CC(O3)C2C1=O (stereo not given),-1%,22µM*,?,7%,28µM*,3%[46.1 µM]
COc1ccc(Nc2nnc(SCc3cc(=O)n4ccsc4n3)s2)cc1,-7%,14µM*,?,-29%,32µM*,-10%[46.1 µM]
COC(=O)C1=NNC2C(=O)N(c3ccc(C)cc3)C(=O)C12 (stereo not given),1%,2%,8%,3%,.,15%
COc1ccc(Cn2cnc3c(N)c(C)c(C)cc32)cc1,-5%,-5%,-13%,-20%,.,0%
COC(=O)c1cc2c(C)cc3ccc(C)cn3c-2c1C(=O)OC,6%,25µM*,?,-22%,-20%,4%[46.1 µM]
O=C(O)CSc1cccc[n+]1[O-],-5%,1%,1%,-3%,4%,-2%[46.1 µM]
O=[N+]([O-])c1cc2c(cc1/C=N\NS(=O)(=O)c1ccccc1)OCO2,?,1.6µM*,?,-19%,-27%,2%[46.1 µM]
Cc1cccc(C(=O)NN2C(=O)C3C(c4ccccc4)C=CC(c4ccccc4)C3C2=O)c1 (stereo not given),-9%,2%,-2%,-26%,-9%,?
O=C(O)c1ccc(NCCc2ccc(Cl)cc2)c([N+](=O)[O-])c1,-1%,10%,5.6µM*,-16%,.,-35%
CSc1cccc(Nc2nc3c(S(=O)(=O)c4ccccc4)nnn3c3ccc(Cl)cc23)c1,-15%,.,6%,-7%,.,.
SMILES,Tau fibril FP,ALDH1A1 block,Tau ThT inhib,Tau fluor counter,HPGD inh,NPSR antag
Cn1c2ccccc2c2nn(-c3ccccc3)c(=O)cc21,-4%,13µM*,5%,2%,-16%,-14%[46.1 µM]
N#CC(C#N)=C1C=CC=CN1/C(=C\c1ccccc1Cl)C(=O)c1ccccc1,?,?,?,?,7.9µM*,7.9µM*
N[C@@]1(C(=O)O)CN[C@@H](C(=O)O)C1,-6%,15%,7%,-2%,.,.
O=c1cc(O)nc(-c2ccccc2)s1,-1%,0.79µM*,-16%,-6%,.,21%
COc1ccccc1S(=O)(=O)Nc1ccc(-c2nnc3n2CCCCC3)cc1,-1%,?,-1%,1%,32µM*,-3%[46.1 µM]
O=C(CN(CCc1ccccc1)C(=O)CN1C(=O)COc2ccccc21)NCc1ccco1,2%,8.9µM*,-13%,1%,-9%,-14%[46.1 µM]
CCCN1C(=O)/C(=C/c2ccc(C)o2)NC1=S,?,7.1µM*,25µM*,-28%,.,-18%
Nc1c(C(=O)Nc2ccccc2)sc2nc3c(c(-c4ccco4)c12)CCC3,0%,-7%,-17%,-28%,-4%,-28%[46.1 µM]
CCC(=O)N1CCc2cc(S(=O)(=O)NCCCN3CCN(Cc4ccccc4)CC3)ccc21,-1%,18µM*,-1%,-3%,-18%,-1%[46.1 µM]
N#C/C(=C\c1ccc(O)c(O)c1)C(=O)NCCCCc1ccccc1,2%,?,16µM*,14µM*[quencher],8.9µM*,.
Cc1cc2nc3c(=O)n(CCc4ccccc4)c(=O)[nH]c3nc2cc1N,?,.,.,8.9µM*[quencher],.,-29%
Cc1ccc(S(=O)(=O)/N=C2/C=C(C3C(=O)CC(C)(C)CC3=O)C(=O)c3ccccc32)cc1,22µM*,?,8.9µM*,8.9µM*[quencher],?,?
COc1ccc(-n2c(=O)c(C)nc3cnc(Oc4ccccc4)nc32)cc1,.,2.5µM*,.,.,-8%,.
O=C1O[C@@H]([C@H](O)[C@H](O)[C@H](O)CO)[C@@H](O)[C@@H]1O,.,-9%[13.5 µM],.,.,-11%,.
CCN(CC)S(=O)(=O)c1ccc2oc(C(=O)NCC3COc4ccccc4O3)c(C)c2c1 (stereo not given),0%,14µM*,-7%,-19%,-24%,-29%[46.1 µM]
Cn1cc(-c2nnc(-c3ccccc3)o2)c2ccccc21,-3%,?,-13%,-10%,?,-25%[46.1 µM]
CC(C)C(=O)N1CCN(c2ccc(NC(=O)c3ccc(Br)o3)cc2)CC1,1%,-1%,?,-9%,2%,-11%[46.1 µM]
Cc1c(C2=CCN(S(=O)(=O)c3ccc(Cl)cc3)CC2)c2ccccc2n1CC(=O)N1CCCC1,7%,.,16%,5%,.,.
